In PubChem BioAssay AID1645857 (Buhrlage Lab, Dana-Farber Cancer Institute and Novartis …, 2021):
Screen size: about 47,000 compounds; about 1,400 (3%) were called active. Cut-off read from the data, not from the text of the source: active = inhibition above about 30%; inactive = the rest. The entries come from a sample that favours actives as a whole.

The compounds below were run against Ubiquitin carboxyl-terminal hydrolase 28 (Homo sapiens) (UniProt Q96RU2) (assay: blocks human USP28 ubiquitin-rhodamine cleavage (AID 1645857)). Conditions: purified USP28, Ub-rhodamine cleavage fluorescence, 30 min; at 25 µM; active compounds read high.
Sequence of Ubiquitin carboxyl-terminal hydrolase 28 (Homo sapiens) (Q96RU2 whole entry, looked up): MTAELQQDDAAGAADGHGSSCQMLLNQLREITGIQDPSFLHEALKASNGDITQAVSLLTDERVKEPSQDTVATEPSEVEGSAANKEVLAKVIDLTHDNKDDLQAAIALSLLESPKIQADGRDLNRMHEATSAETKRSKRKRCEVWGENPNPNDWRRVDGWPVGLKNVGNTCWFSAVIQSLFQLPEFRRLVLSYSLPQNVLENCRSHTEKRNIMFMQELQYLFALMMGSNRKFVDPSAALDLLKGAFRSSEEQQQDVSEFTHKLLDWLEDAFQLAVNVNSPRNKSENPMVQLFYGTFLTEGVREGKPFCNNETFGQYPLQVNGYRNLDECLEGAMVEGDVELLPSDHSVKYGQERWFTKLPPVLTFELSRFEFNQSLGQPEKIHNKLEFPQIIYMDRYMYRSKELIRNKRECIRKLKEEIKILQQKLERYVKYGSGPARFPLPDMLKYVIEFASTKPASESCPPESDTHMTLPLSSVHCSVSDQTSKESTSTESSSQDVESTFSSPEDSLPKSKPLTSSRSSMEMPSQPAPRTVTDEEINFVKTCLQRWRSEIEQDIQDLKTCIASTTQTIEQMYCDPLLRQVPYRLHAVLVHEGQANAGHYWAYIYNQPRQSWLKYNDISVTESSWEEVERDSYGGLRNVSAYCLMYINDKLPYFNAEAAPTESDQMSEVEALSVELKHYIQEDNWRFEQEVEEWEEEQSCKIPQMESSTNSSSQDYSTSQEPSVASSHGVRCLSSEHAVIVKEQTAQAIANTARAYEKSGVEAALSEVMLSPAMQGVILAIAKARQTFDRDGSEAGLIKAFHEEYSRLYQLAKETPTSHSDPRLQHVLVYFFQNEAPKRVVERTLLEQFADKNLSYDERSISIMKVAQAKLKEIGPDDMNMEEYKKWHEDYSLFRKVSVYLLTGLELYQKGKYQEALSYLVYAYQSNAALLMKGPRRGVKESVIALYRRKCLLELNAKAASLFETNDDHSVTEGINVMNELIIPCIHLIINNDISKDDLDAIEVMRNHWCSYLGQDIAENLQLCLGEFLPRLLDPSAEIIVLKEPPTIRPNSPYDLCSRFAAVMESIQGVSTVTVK

Row | Compound | inhibition
1 | O=C1CSC(c2ccc(F)cc2)c2c(-c3ccccc3)nn(-c3ccccc3)c2N1 (stereo not given) | 35.2% (active)
2 | CC(C)(C)n1cc(C(=O)NCC(=O)Nc2ccc(Br)cc2)cn1 | 1.73% (inactive)
3 | Cc1noc(C)c1CN1CCO[C@H]2C(Cn3cccn3)CC[C@@H]21 (stereo not given in full) | -2.14% (inactive)
4 | COc1cc(N2CC[C@@H]3[C@@H]2CCN3Cc2cccnc2)ncn1 | -13.3% (inactive)
5 | O=C(CCCn1c(=O)[nH]c2cc(Cl)ccc2c1=O)N1CCC2(CC1)OCCO2 | 15% (inactive)
